High-throughput results: PubChem, National Center for Advancing Translational Sciences (NCATS)
ELG1 genotoxic – genotoxicity induction in ELG1-luciferase HEK293T cells. HEK293T ELG1-luciferase reporter, luminescence, 16 h. Potency, µM (top dose mostly 46 µM), actives largely listed as activators. actives 1.3% (n = 330,000). AID 504466; also: nearly all actives have a fitted effect of over 60% in size
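Genotoxicity was scored as increased ELG1-luciferase reporter signal, measured by ONE-Glo luminescence (30 min, room temperature). Compound or vehicle exposure of the HEK293T reporter cells lasted 16 hr at 37°C.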
FLuc modulator – firefly luciferase modulation, counter-screen for miR-21 project | P08659 | purified FLuc, Km substrates, luminescence inhibition | Potency, µM (doses to about 57.5 µM), most hits filed as inhibitors | actives 6.9% (n = 360,000) | AID 588342; also: nearly all actives have a fitted effect of over 55% in size
Target sequence (P08659 whole entry, looked up): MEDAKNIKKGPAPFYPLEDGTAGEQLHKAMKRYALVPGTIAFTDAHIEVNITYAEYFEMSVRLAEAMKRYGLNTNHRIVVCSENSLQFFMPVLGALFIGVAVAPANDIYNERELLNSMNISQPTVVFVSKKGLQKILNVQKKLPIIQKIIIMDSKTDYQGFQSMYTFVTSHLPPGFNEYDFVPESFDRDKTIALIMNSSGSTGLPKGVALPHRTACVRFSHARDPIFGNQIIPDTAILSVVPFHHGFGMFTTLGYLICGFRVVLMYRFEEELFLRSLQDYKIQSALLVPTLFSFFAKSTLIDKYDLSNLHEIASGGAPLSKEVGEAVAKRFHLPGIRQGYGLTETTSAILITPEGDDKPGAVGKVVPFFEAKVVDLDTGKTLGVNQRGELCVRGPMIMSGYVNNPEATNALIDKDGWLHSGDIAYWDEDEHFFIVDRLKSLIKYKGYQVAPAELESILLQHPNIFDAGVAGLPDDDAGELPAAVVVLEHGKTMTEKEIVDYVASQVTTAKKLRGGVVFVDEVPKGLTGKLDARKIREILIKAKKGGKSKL
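Purified P. pyralis luciferase, 10 nM final, with Km-level 10 uM D-luciferin and 10 uM ATP in 50 mM Tris acetate pH 7.5, 10 mM Mg acetate, 0.01% Tween-20, 0.05% BSA; 6-point qHTS titration about 60 µM downward; luminescence read.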
NPC1 prom act – activates the NPC1 promoter | Huh7 NPC1 promoter luciferase reporter, 24 h | AID 485313 | actives 2.4% (n = 320,000) | Potency, µM (titrated, usually from 9.22 µM), hits mostly activators; also: nearly all actives have a fitted effect of over 60% in size
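Huh7 reporter cells (NPC1 promoter driving luciferase) are dosed with compound for 24 h at 37 °C, 5% CO2; luciferase detection reagent is then added and luminescence measured after 10 min at ambient temperature.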
SMN2 splice up – enhancers of SMN2 splice variant expression; HEK293 SMN2-luciferase splicing reporter, luminescence, 30-36 h; Potency, µM (doses to about 46.1 µM), hits mostly activators; actives 2.8% (n = 210,000); AID 1458; also: nearly all actives have a fitted effect of over 55% in size
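HEK293 cells carry an SMN2 […]–luciferase reporter in which exon 7 inclusion puts luciferase in frame. Cells were plated 10-12 h before compound addition, then incubated 30-36 h at 37C. ONE-Glo luminescence was read; sodium butyrate at 4.5 mM final served as control.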
Luc counter – counter-screen: inhibitors of Kinase-Glo firefly luciferase; Potency, µM (highest dose often 38.3 µM), usual class: inhibitors; Q27757; Kinase-Glo luciferase, ATP luminescence, 8 min; actives 0.28% (n = 200,000); also: nearly all actives have a fitted effect of over 60% in size
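Inhibition of Kinase-Glo luciferase light generation was assessed at 10 uM ATP in pH 7.2 imidazole buffer, with luminescence measured after eight minutes at ambient temperature.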
Rab9 prom act – Rab9 promoter activation. actives 2.8% (n = 320,000). Huh7 Rab9 promoter-luciferase reporter, luminescence, 24 h. Potency, µM (top dose mostly 9.22 µM), actives largely listed as activators; also: nearly all actives have a fitted effect of over 60% in size
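Cell-based reporter: Huh7 stable for Rab9 promoter-driven luciferase, plated in reduced-serum medium with 10% FBS at 1500 cells/well, compound-treated 24 h at 37 °C, luminescence read after 10 min reagent.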
Numbers stand for hits; n = inactive; u = inconclusive; x = no result shown; [ ] = remark or other dose. Only some compounds are listed: those with a hit (about 7.4% of all), similar ones and a draw of the others. Calls follow the shape of the dose curve; as a rule, active = well fitted curve in the direction sought with a large enough effect; inconclusive = small, poorly fitted or top-dose-only effect, or another doubt; inactive = no such curve, though single readings can be large; an effect the other way counts as inactive or inconclusive.

SMILES	ELG1 genotoxic	FLuc modulator	NPC1 prom act	SMN2 splice up	Luc counter	Rab9 prom act
COc1ccccc1NC(=O)c1cc2c(=O)n(Cc3cccs3)ccc2nc1C	x	n	x	x	x	x
CCOc1ccc(C(=O)COC(=O)Cc2n[nH]c(=O)c3ccccc23)cc1	n	n	n	x	x	n
O=C1OC(Nc2nc3ccccc3s2)c2ccccc21 (configuration not stated)	n	10.7µM	n	n	n	n
Cc1ccc(Nc2nc(NCCO)c3ccccc3n2)cc1C	n	7.6µM	n	x	x	n
Cc1c(C(=O)N(Cc2ccccc2)C(C)C)oc2ccc(S(=O)(=O)N3CCOCC3)cc12	n[9.26 µM]	n	n	x	x	n
CC(=O)Nc1ccc(N/C=C/C(=O)c2ccccc2)cc1	u	4.8µM	1.6µM	x	x	2.8µM
CCC(=O)c1ccc(OC(=O)C2CCN(C3=NS(=O)(=O)c4ccccc43)CC2)cc1	n	n	n	x	x	n
Cc1ccc(OCc2cn3cccnc3n2)cc1	18µM	21µM	3.5µM	8.9µM	n	2.8µM
CCN(CC)C(=O)c1sc(NC(=O)c2ccc(Br)o2)c(C(=O)OC)c1C	n	n	n	n	n	n
Cc1ccc2c(c1)sc1nc(-c3cc4ccccc4oc3=O)cn12	x	0.426µM	x	n	x	x
O=C(NCC1CCCO1)c1ccc(N2C(=O)C3CCCCC3C2=O)cc1 (configuration not stated)	n	n	n	x	x	n
COc1ccccc1CNC(=O)c1nnn(CC(=O)Nc2c(C)cccc2C)c1N	x	n	x	x	x	x
COc1c(Cl)cc(C(=O)NCc2ccco2)cc1Cl	n	n	n	x	x	n
COc1ccc(OC)c(NC(=O)Nc2cc(C(=O)O)ccc2C)c1	n	n	n	x	x	n
CCC(C)NC(=S)Nc1ccccc1 (configuration not stated)	n	n	n	x	x	n
Oc1ccc(-c2nnc(SCC3CCCCC3)o2)cc1	u	15µM	3.2µM	u	n	2.8µM
O=C(CC1CCCC1)Nc1ccc2c(c1)CCC2	u	13µM	2.5µM	u	n	3.5µM
N#Cc1cc2c(nc1SCc1nc3ccccc3[nH]1)CCC2	u	1.35µM	0.316µM	8.91µM	n	0.708µM
Cc1ccc(NC(=O)c2ccc(CSc3nnc(C)s3)cc2)c(C)c1	n	13µM	u	n	n	u
O=C(Cn1c(=O)n(Cc2nc(-c3ccccc3)no2)c(=O)c2cc3c(cc21)OCO3)Nc1cccc(C(F)(F)F)c1	x	n	x	x	x	x
C=CCn1c(C)cc(C(=O)CN2C(=O)NC3(CCCc4ccccc43)C2=O)c1C (configuration not stated)	n	19µM	n	n	n	n
CCn1cc(Cl)c(C(=O)NNC(=O)CCn2ccc([N+](=O)[O-])n2)n1	n	n	n	x	x	n
Cc1ccc(NC(=O)c2ccccc2F)nc1	1.8µM	4.8µM	1.1µM	7.9µM	u	0.71µM
Cc1ccc(C(=O)Nc2ccccc2C(=O)O)cc1S(=O)(=O)N1CCCCCC1	x	0.953µM	x	u	x	x
Nc1ccc(-c2nc3ccccc3[nH]2)cc1	2.9µM	9.5µM	1.6µM	4.5µM	u	0.45µM
SMILES	ELG1 genotoxic	FLuc modulator	NPC1 prom act	SMN2 splice up	Luc counter	Rab9 prom act
O=C(N/N=C/c1c[nH]c2ccc(Br)cc12)c1ccncc1	n	n	n	n	n	n
Cc1ccc2nc(NC(=O)CSCC(=O)Nc3cc(C)on3)sc2c1	u	u	u	x	x	2.51µM
CNC(=O)[C@H]1O[C@@H](n2cnc3c(NCc4ccc(N)cc4)ncnc32)[C@H](O)[C@H]1O	x	x	x	n	n	x
COC(=O)c1ccc(Nc2c([N+](=O)[O-])ccc3nonc23)cc1	n	n	n	x	x	n
Cc1ccc(Cn2c(C)c(CNCc3ccc(OC(C)C)cc3)c(C(=O)O)c2C)cc1	x	n	x	n	x	x
O=C(Nc1ccc2c(c1)nc1n2CCN(C2CCCCC2)C1)c1ccco1	n	n	n	x	x	n
COC(=O)CSc1nnc(-c2c[nH]c3ccccc23)o1	n	15µM	n	x	x	n
Cc1ccc(C2c3c(oc4ccccc4c3=O)C(=O)N2c2ccc(C)cn2)cc1 (configuration not stated)	x	n	x	n	x	x
O=C(COC(=O)c1cc2ccccc2cc1O)c1ccccc1	u	27µM	n	x	x	n
Cc1ccc(C(=O)Nc2ccc3c(c2)nc(CCNC(=O)c2ccco2)n3C)cc1	u	u	3.55µM	x	x	3.55µM
Cc1cccc(NC(=O)c2cc(-c3ccc(C)s3)nc3ccccc23)n1	n	10.7µM	n	n	n	n
